# Cruzain noTriton – inhibitors of Trypanosoma cruzi cruzain without detergent; Potency, µM, for the others: max response, negative = inhibition, hits mostly inhibitors; 2.3% of 200,000 active; P25779; AID 1476; purified cruzain, Z-FR-AMC fluorescence, no detergent;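 also: plate controls were enzyme without inhibitor for no effect and buffer without enzyme for full effect; nearly all actives have a fitted effect of over 40% in size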
# Target sequence (P25779 123-467 limits assumed): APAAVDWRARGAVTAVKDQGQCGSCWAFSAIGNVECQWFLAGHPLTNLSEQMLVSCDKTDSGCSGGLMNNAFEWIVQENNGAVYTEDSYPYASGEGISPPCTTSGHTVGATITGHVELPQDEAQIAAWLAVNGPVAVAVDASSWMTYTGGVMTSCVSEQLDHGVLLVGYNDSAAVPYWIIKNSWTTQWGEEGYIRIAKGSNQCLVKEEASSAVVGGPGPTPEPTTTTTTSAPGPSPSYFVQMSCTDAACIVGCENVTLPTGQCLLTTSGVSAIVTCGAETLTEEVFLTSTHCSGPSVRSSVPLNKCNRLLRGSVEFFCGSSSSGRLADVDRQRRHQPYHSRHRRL
#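 Detergent-free condition (0.00005% Triton X-100) in acetate buffer pH 5.5 with DTT. 1.5 nM enzyme and compound were pre-mixed 15 min, then 2 uM Z-FR-AMC substrate added; reaction progress from fluorescence change between first and third reads (60 s).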
# Cruzain inh Det – cruzain (T. cruzi) inhibition with detergent; P25779; purified cruzain, Z-FR-AMC fluorescence, 0.01% Triton; Potency, µM, for inactives: max response, negative = inhibition, usual class: inhibitors; 0.43% of 200,000 active; AID 1478;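 also: plate controls were neutral wells for no effect and buffer without enzyme for full effect; nearly all actives have a fitted effect of over 40% in size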
#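 Enzyme 1.5 nM, Z-FR-AMC 2 uM, NaOAc 100 mM pH 5.5, DTT 5 mM, Triton X-100 0.01%; 15 min RT compound preincubation; kinetic ex360/em450, 60 s delta.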
# The depositor's hits bear a star; ? = inconclusive. In the library only some 2.6% were active in any assay of this set; here they are far more common. Calls follow the shape of the dose curve; as a rule, active = well fitted curve in the direction sought with a large enough effect; inconclusive = small, poorly fitted or top-dose-only effect, or another doubt; inactive = no such curve, though single readings can be large; an effect the other way counts as inactive or inconclusive. Potency is read from the fitted curve at half-maximal effect.
SMILES,Cruzain noTriton,Cruzain inh Det
CC(CNC(=O)CCn1c(=O)c2cccn2c2ccc(F)cc21)c1ccccc1 (configuration not stated),30%,-7%
O=C1c2cccc3c(N4CCOCC4)c([N+](=O)[O-])cc(c23)C(=O)N1c1cccc2ccccc12,13µM*,-9%
CCOC(=O)c1[nH]c2ccc(OC)cc2c1NC(=O)c1nonc1C,4%,6%
COc1cccc(CS(=O)(=O)c2nnnn2-c2ccccc2)c1,4%,4%
CCOc1ccc(NC(=O)Cn2c(=O)n(Cc3nc(-c4ccccc4)no3)c(=O)c3cc4c(cc32)OCO4)cc1,-17%,-2%
Cc1ccccc1NC(=O)CSc1nc(-c2ccco2)nc2cc(=O)[nH]n12,15%,-5%
COc1ccc(Cl)cc1NC(=O)c1cc(C)nn1-c1ccccc1,-7%,-6%
CCOC(=O)c1c(NC(=O)Cn2cnc3sc(C)c(-c4ccccc4)c3c2=O)sc(C)c1C,13µM*,-7%
N#Cc1ccsc1NC(=O)CSc1ncn[nH]1,-5%,5%
Cc1ccc(N=Nc2c(O)ccc3cc(S(=O)(=O)O)ccc23)cc1,?,-14%
COC(=O)c1cc(NC(=O)c2cc3sccc3n2Cc2ccc(Cl)cc2)cc(C(=O)OC)c1,7.9µM*,0%
Cc1ccc2[nH]c(=O)c3cc(C(=O)N4CCN(c5ccccc5)CC4)sc3c2c1,-5%,0%
CCCN(CCC)C(=O)Cn1c(=O)n(CCCCCC(=O)NCc2ccccc2Cl)c(=O)c2sccc21,-2%,-1%
COc1ccccc1N1CCN(C(=O)c2ccc3nc(-c4ccco4)c(-c4ccco4)nc3c2)CC1,?,13µM*
CCOC(=O)c1c(NC(=O)c2cc(C(C)C)on2)sc(C)c1C,-11%,-2%
CCSc1n[nH]c2nc3c(c(=O)n12)C1(CCCC1)Cc1ccccc1-3,?,2%
CC(=O)c1ccc(NC(=O)C2CCC(CNS(=O)(=O)c3ccc(Br)s3)CC2)cc1 (configuration not stated),1%,-4%
N#C/C(C(=O)NCCc1ccccc1)=C1/N=C(NC(=O)c2cccs2)c2ccccc21,4µM*,-6%
CCN1C(=O)c2ccccc2Sc2ccc(NC(=O)Nc3ccc(C(C)=O)cc3)cc21,20%,-5%
CCc1ccc2oc(-c3ccc(C)c(NC(=O)Cc4ccccc4)c3)nc2c1,20%,2%
Cc1cc(C)cc(OCCOCCn2c(-c3ccc(Cl)cc3)nc3ccccc3c2=O)c1,3%,-3%
O=C(N/N=C/C=C/c1ccccc1)c1ccccc1Br,0%,-3%
O=C(N/N=C/c1ccncc1)c1cc2c(ccc3ccccc32)o1,-1%,-6%
Cc1ccc2c(c1)[nH]c1c(=O)n(CCC3=CCCCC3)cnc12,20µM*,4%
NCC(=O)NC1(C(=O)O)CCCC1,1%,3%
SMILES,Cruzain noTriton,Cruzain inh Det
Cc1nc(NC(=O)/C=C/c2ccccc2)sc1C(=O)Nc1ccccc1,-19%,3%
CCOc1cccc(C(=O)NC(=S)Nc2ccc(N3CCCC3)cc2)c1,32µM*,?
COc1ccccc1-c1nccc(NCc2cnc(C)cn2)n1,-3%,-4%
O=C(N/N=C/c1cccc([N+](=O)[O-])c1)c1cc2c(ccc3ccccc32)o1,10µM*,-13%
O=c1c2oc3ccccc3c2ncn1Cc1ccc(Br)cc1,-9%,-9%
NC(=S)N/N=C/C=C/c1ccccc1,16µM*,25µM*
COc1ccc(Oc2nccc(-c3ccc(Cl)cc3)n2)cc1,-3%,2%
COc1ccc(C2CC(c3cccs3)=NN2C(=O)CSc2nc3c(cnn3-c3ccccc3)c(=O)[nH]2)cc1 (configuration not stated),32µM*,-9%
O=C(NC(=S)Nc1ccc(N2CCCCC2)cc1)c1ccc2c(c1)OCCO2,25µM*,-4%
CCOc1ccc(-c2cc3nc(C4CCN(C(=O)OC(C)(C)C)CC4)c(C(=O)Nc4c(C)cccc4C)cn3n2)cc1,-21%,-9%
COc1ccc(/C=N/NC(=O)c2[nH]c3ccc(Br)cc3c2-c2ccccc2)cc1,?,1%
COc1ccc(/C=N/NS(=O)(=O)c2ccccc2)cc1OC(=O)c1ccc(C)cc1,?,0%
COc1ccc(NC(=O)N2CC[C@@]3(CCCN(C(=O)c4cccc(F)c4)C3)C2)cc1,0%,1%
Cc1cccc(C(=O)Nc2nnc(SCc3cc(=O)n4cccc(C)c4n3)s2)c1,10%,2%
O=C(CN(c1cccc(C(F)(F)F)c1)S(=O)(=O)c1ccc(Cl)c([N+](=O)[O-])c1)NCc1ccccc1Cl,25µM*,-6%
CCOC(=O)C1C(C(=O)OC)=C(CC(C)C)c2ccccc2N1S(=O)(=O)C(F)(F)F (configuration not stated),-2%,-3%
CCOC(=O)c1cc2c(=O)n3ccccc3nc2n(CC2CCCO2)c1=NC(C)=O (configuration not stated),10µM*,32µM*
Cn1c(=O)c2cc(S(=O)(=O)Nc3ccc4c(c3)OCO4)ccc2n(C)c1=O,-8%,5%
CC(=O)c1ccc(NC(=O)c2ccc(-c3nc(CSc4ccccc4)c(C)o3)cc2)cc1,10µM*,-2%
Cc1cc(=O)oc2cc(OCc3ccc(C(=O)N4CCN(c5ccccc5)CC4)cc3)ccc12,-28%,-5%
O=C(CSc1nnc(COc2cccc3ccccc23)o1)N1c2ccccc2CCc2ccccc21,13µM*,10%
CC(=O)c1ccc(Sc2nnnn2-c2ccccc2)c([N+](=O)[O-])c1,1%,0%
COc1ccc2c(c1)-c1nc(NC(=O)c3ccc(C)cc3)sc1CC2,?,-4%
CS(=O)(=O)N1CCC2(CC1)CN(c1ncccn1)C2,16µM*,-3%
O=C(N/N=C/c1cccc([N+](=O)[O-])c1)c1ccc2c(c1)OCCO2,5%,-5%
SMILES,Cruzain noTriton,Cruzain inh Det
COc1ccc(NC(=O)c2c(NCc3ccc(N(C)C)cc3)sc3c2CCC3)cc1,-12%,-6%
Cc1ccc(S(=O)(=O)Oc2ccc(N=Nc3ccc(-c4ccc(N=Nc5c(O)ccc6cc(S(=O)(=O)O)cc(S(=O)(=O)O)c56)c(C)c4)cc3C)cc2)cc1,?,13µM*
CCOCCn1ccc2c(OCC(=O)Nc3cccc(F)c3)cccc2c1=O,7%,-7%
CC(=O)Nc1ccccc1-c1nc2ccccc2n(C(C)C(=O)Nc2ccccc2C(F)(F)F)c1=O (configuration not stated),4%,-2%
Cc1ccc(C(=O)c2cn(Cc3cccc(C)c3)c3nc(C)ccc3c2=O)cc1,-20%,-10%
O=C1c2ccccc2C(=O)N1c1ccc(Cl)cc1,-1%,?
COCC(=O)OCC(=O)Nc1cc(C)c(C)cc1[N+](=O)[O-],4%,-2%
Cc1cc(C)cc(OCC(=O)Nc2ccc(N3CCN(C(=O)c4ccco4)CC3)cc2)c1,5%,-7%
CN(C(=O)CSc1nc2c(c(=O)[nH]1)CCCC2)c1ccccc1,1%,0%
Clc1ccc(-c2noc3ncnc(NCCc4ccccc4)c23)cc1,-1%,-6%
COc1ccc(C(=O)N(c2ccc(C)cc2)S(=O)(=O)c2ccc(C)cc2)cc1,?,-3%
CC(C)(C)OC(=O)N/N=C/c1ccc(N2CCOCC2)s1,8%,-5%
Cc1ccc(-c2csc(-c3c(N)c(C(=O)c4ccc5c(c4)OCO5)n4ccccc34)n2)cc1C,3.2µM*,-3%
Oc1ccc2ccccc2c1/C=C\c1ccc2c(Br)cc(Br)c(O)c2n1,3.2µM*,1%
Nc1c(C(=O)Nc2ccc(C(F)(F)F)cc2)sc2nc(-c3cccs3)ccc12,?,-9%

# From PubChem
